Where “and” joins values, the source holds several entries; their conditions need not be identical. Identical values can stand only once. Compounds without any hit were thinned out: in the full panel of roughly 83,000, 20% have a hit.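 In brief: 96-well plates, 48 h treatment, single concentration, percent growth endpoint.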 Calls of active or inactive are those of the source. The calls were made as follows: active = growth percent below 10; inactive = the rest.
Tests used:
Test in all cases: NCI-60 one-dose screen, 48 h (100 = growth as untreated, 0 = no growth, -100 = all killed)
Details in all cases: 10 µM unless noted
SR leukemia = tested on: SR leukemia
RPMI-8226 leukemia = tested on: RPMI-8226 leukemia
OVCAR-8 ovarian = tested on: OVCAR-8 ovarian
OVCAR-5 ovarian = tested on: OVCAR-5 ovarian
OVCAR-4 ovarian = tested on: OVCAR-4 ovarian
SK-OV-3 ovarian = tested on: SK-OV-3 ovarian
IGROV1 ovarian = tested on: IGROV1 ovarian
OVCAR-3 ovarian = tested on: OVCAR-3 ovarian
HS 578T breast = tested on: HS 578T breast
NCI/ADR-RES ovarian = tested on: NCI/ADR-RES ovarian
T-47D breast = tested on: T-47D breast
BT-549 breast = tested on: BT-549 breast
MDA-MB-435 melanoma = tested on: MDA-MB-435 melanoma
SW-620 colon = tested on: SW-620 colon
MCF7 breast = tested on: MCF7 breast
HCT-116 colon = tested on: HCT-116 colon
HCC-2998 colon = tested on: HCC-2998 colon
KM12 colon = tested on: KM12 colon
MDA-MB-468 breast = tested on: MDA-MB-468 breast

Structure (SMILES) | growth (SR leukemia) | growth (RPMI-8226 leukemia) | growth (OVCAR-8 ovarian) | growth (OVCAR-5 ovarian) | growth (OVCAR-4 ovarian) | growth (SK-OV-3 ovarian) | growth (IGROV1 ovarian) | growth (OVCAR-3 ovarian) | growth (HS 578T breast) | growth (NCI/ADR-RES ovarian) | growth (T-47D breast) | growth (BT-549 breast) | growth (MDA-MB-435 melanoma) | growth (SW-620 colon) | growth (MCF7 breast) | growth (HCT-116 colon) | growth (HCC-2998 colon) | growth (KM12 colon) | growth (MDA-MB-468 breast)
CS(=O)(=O)Nc1cc(-c2ccc3ncnc(Nc4ccc(OCc5cccnc5)c(Cl)c4)c3c2)cnc1Cl | -60.1% (active) | -2.42% (active) | 8.77% (active) | 12.1% (inactive) | 28.9% (inactive) | -14.9% (active) | -56.8% (active) | -40.7% (active) | -25.3% (active) | 70.5% (inactive) | -39% (active) | -55.6% (active) | -9.37% (active) | 6.78% (active) | -8.39% (active) | -71.6% (active) | -60.4% (active) | 10.8% (inactive) | -81.3% (active)
CC[C@]12C=CCN3CC[C@]4(C(=C(C(=O)OC)C1)Nc1cc(OC)c([C@@H]5[C@H]6O[C@H]6[C@@]6(CC)CC(C(=O)OC)=C7Nc8cc(O)ccc8[C@@]78CCN5[C@@H]68)cc14)[C@@H]32 | -30.7% (active) | -5.84% (active) | 27.6% (inactive) | -66.7% (active) | 14.6% (inactive) | 40.2% (inactive) | 1.62% (active) | -9.2% (active) | 23.7% (inactive) | 6.92% (active) | 2.37% (active) | -29% (active) | -53.9% (active) | 1.97% (active) | -25.7% (active) | -72.3% (active) | -76.3% (active) | 0.303% (active) | -48.9% (active)
COc1ccc(-c2cc(C(=O)N=Nc3c(O)[nH]c4ccc(Cl)cc34)c3ccccc3n2)cc1OC | 103% (inactive) | 119% (inactive) | 110% (inactive) | 104% (inactive) | 116% (inactive) | 154% (inactive) | 93% (inactive) | 118% (inactive) | 110% (inactive) | 98.2% (inactive) | 106% (inactive) | 113% (inactive) | 119% (inactive) | 103% (inactive) | 87.8% (inactive) | 101% (inactive) | 109% (inactive) | 101% (inactive) | 98.9% (inactive)
CN(C)CCCc1ccc(Nc2cnn(C)c(=O)c2Cl)cc1 | 62.2% (inactive) | 102% (inactive) | 106% (inactive) | 126% (inactive) | 100% (inactive) | 131% (inactive) | 104% (inactive) | 105% (inactive) | 105% (inactive) | 109% (inactive) | 98.2% (inactive) | 115% (inactive) | 97.8% (inactive) | 109% (inactive) | 80.8% (inactive) | 95.5% (inactive) | 118% (inactive) | 111% (inactive) | 82.8% (inactive)
O=C(Nc1nc2ccc([N+](=O)[O-])cc2s1)Nc1ccc(Cl)cc1Cl | 47.6% (inactive) | 23.5% (inactive) | 48.4% (inactive) | 84.6% (inactive) | 54.6% (inactive) | 4.05% (active) | 60.7% (inactive) | 65.4% (inactive) | 46.4% (inactive) | 26.6% (inactive) | 20.7% (inactive) | 65.3% (inactive) | 60.3% (inactive) | 75.9% (inactive) | 36% (inactive) | 22.5% (inactive) | 69.4% (inactive) | 60.2% (inactive) | 29.1% (inactive)
Cn1cc(-c2cc(N)n3nc(-c4c[nH]c5ccccc45)cc3n2)c2ccccc21 | 12.1% (inactive) | -3.23% (active) | -83% (active) | -79% (active) | -34.7% (active) | -95.1% (active) | -79.8% (active) | -79.4% (active) | -23.7% (active) | -40.6% (active) | -56.6% (active) | -92.5% (active) | -80.6% (active) | -87.1% (active) | -77.3% (active) | -88% (active) | -77.1% (active) | -80% (active) | -79.8% (active)
CCC1(OC(=O)c2ccccc2SSCCOC(=O)CCCCC2SCC3NC(=O)NC32)C(=O)OCc2c1cc1n(c2=O)Cc2cc3ccccc3nc2-1 (centres undefined) | 3.84% (active) | 33.1% (inactive) | 37.4% (inactive) | 97% (inactive) | 66% (inactive) | 46.3% (inactive) | 75.3% (inactive) | 72.7% (inactive) | 82.9% (inactive) | 24.2% (inactive) | 33.7% (inactive) | 49.4% (inactive) | 70.1% (inactive) | 51.5% (inactive) | 26.5% (inactive) | 53.8% (inactive) | 78.7% (inactive) | 79% (inactive) | -12.1% (active)
C=CCSc1nnc(-c2c(C)nc3sccn23)o1 | 101% (inactive) | 86% (inactive) | 98.6% (inactive) | 85.8% (inactive) | 102% (inactive) | 98.6% (inactive) | 95.5% (inactive) | 131% (inactive) | 77.1% (inactive) | 82.7% (inactive) | 79.4% (inactive) | 65.2% (inactive) | 101% (inactive) | 97% (inactive) | 70.8% (inactive) | 94% (inactive) | 110% (inactive) | 101% (inactive) | 5.74% (active)
CCCCCCCOc1ccc(S(=O)(=O)Nc2ccc(C)c(F)c2C(=O)O)cc1 | 98.7% (inactive) | 54.9% (inactive) | 97.1% (inactive) | 107% (inactive) | 90.1% (inactive) | 104% (inactive) | 109% (inactive) | 99.9% (inactive) | 87.8% (inactive) | 94.4% (inactive) | 93.9% (inactive) | 103% (inactive) | 102% (inactive) | 100% (inactive) | 86.6% (inactive) | 95.5% (inactive) | 117% (inactive) | 97.1% (inactive) | 72.8% (inactive)
CCCn1c(NC(=O)c2cccc(C(N)=O)c2)nc2ccc(CN3CCCCC3)cc21 | 31.4% (inactive) | 85.2% (inactive) | 107% (inactive) | 83.3% (inactive) | 98.5% (inactive) | 85.9% (inactive) | 72.4% (inactive) | 112% (inactive) | 111% (inactive) | 111% (inactive) | 107% (inactive) | -48% (active) | 93.1% (inactive) | 109% (inactive) | 75.6% (inactive) | 6.73% (active) | 107% (inactive) | 24% (inactive) | 109% (inactive)
C#CCN(C)CCCOc1ccc(N(C)C(=O)c2cc(C(C)C)c(O)cc2O)cc1Cl | -13.5% (active) | 8.9% (active) | 9.81% (active) | 29.4% (inactive) | 36.1% (inactive) | 16.2% (inactive) | 11.4% (inactive) | 30.7% (inactive) | 26.3% (inactive) | -5.62% (active) | 11% (inactive) | 9.45% (active) | 4.66% (active) | 12.2% (inactive) | 7.62% (active) | 7.57% (active) | -38.4% (active) | 5.69% (active) | -30.8% (active)
COc1ccc(C(=O)c2c(N)c(C#N)cn2-c2ccc([N+](=O)[O-])cc2)cc1 | 94.5% (inactive) | 108% (inactive) | 88.5% (inactive) | 107% (inactive) | 101% (inactive) | 93.9% (inactive) | 109% (inactive) | 122% (inactive) | 95.2% (inactive) | 98.2% (inactive) | 90.1% (inactive) | 113% (inactive) | 81.1% (inactive) | 105% (inactive) | 95.1% (inactive) | 106% (inactive) | 101% (inactive) | 105% (inactive) | 109% (inactive)
CCCCCCCCc1cccc(CC(=O)Nc2ccc(C)cc2C(=O)O)c1 | 31.1% [25 µM] (inactive) | 25.4% [25 µM] (inactive) | 45.6% [25 µM] (inactive) | 75.6% [25 µM] (inactive) | 86.1% [25 µM] (inactive) | 89.2% [25 µM] (inactive) | 42.5% [25 µM] (inactive) | 69.4% [25 µM] (inactive) | 89.8% [25 µM] (inactive) | 49.6% [25 µM] (inactive) | 65.6% [25 µM] (inactive) | 73.6% [25 µM] (inactive) | 54.9% [25 µM] (inactive) | 51.2% [25 µM] (inactive) | 36.7% [25 µM] (inactive) | 28.1% [25 µM] (inactive) | 69.4% [25 µM] (inactive) | 45.8% [25 µM] (inactive) | 73% [25 µM] (inactive)
O=C(CSc1nnc(-c2ccc(-c3nc4ccc(Cl)cc4[nH]3)cc2)o1)Nc1ccccc1 | 10.9% (inactive) | 45.6% (inactive) | -44.3% (active) | 49.9% (inactive) | 37.9% (inactive) | 66.3% (inactive) | 70.8% (inactive) | 43.4% (inactive) | 40.6% (inactive) | 31.7% (inactive) | 93.3% (inactive) | 80% (inactive) | 17.5% (inactive) | 0.173% (active) | 33.3% (inactive) | 5.65% (active) | 98.9% (inactive) | 34.1% (inactive) | 90.9% (inactive)
O=C1CCC(N2C(=O)c3cccc(NCCCCCC(=O)N4CCN(c5ccc6nc7c(nc6c5C(F)(F)F)C(=O)c5ncccc5C7=O)CC4)c3C2=O)C(=O)N1 (centres undefined) | 8.9% (active) | -0.232% (active) | -53.3% (active) | -90.5% (active) | -83.4% (active) | -66.9% (active) | -75.4% (active) | -50.4% (active) | -11.5% (active) | 19.6% (inactive) | -41.1% (active) | -76.8% (active) | -79.8% (active) | -50.9% (active) | -71.6% (active) | -86% (active) | -98% (active) | -49.6% (active) | -49.9% (active)
O=C(CCl)Nc1ccc(C(=O)/C=C/c2cc3ccccc3nc2Cl)cc1 | -69.5% (active) and 25.5% (inactive) | -36.6% (active) and 40.5% (inactive) | 14.6% (inactive) and 48.6% (inactive) | -61.1% (active) and 55.9% (inactive) | -59.6% (active) and 54.7% (inactive) | 70.5% (inactive) and 66.7% (inactive) | -84.1% (active) and 39.2% (inactive) | -59.5% (active) and 42.4% (inactive) | 42.1% (inactive) and 53.7% (inactive) | -26.4% (active) and 4.54% (active) | -46.9% (active) and 51.1% (inactive) | -82.4% (active) and 45.6% (inactive) | -54.9% (active) and 52.1% (inactive) | -78.3% (active) and 48.9% (inactive) | -57.1% (active) and 24.9% (inactive) | 8.67% (active) and 39.7% (inactive) | -93.4% (active) and 51.1% (inactive) | -68.6% (active) and 22.5% (inactive) | -82.5% (active) and 54.9% (inactive)

— PubChem BioAssay (NCI)
